Assay results: PubChem BioAssay (NCATS)
Inconclusive results are not listed. The call rests on the fitted dose curve; in most records, active means well fitted inhibition curve with a large enough effect; inconclusive means small, poorly fitted or top-dose-only effect; inactive means no such curve, though single readings can be large or run the other way.

target: Rap guanine nucleotide exchange factor 3 (Homo sapiens) (UniProt O95398); assay: Confirmatory qHTS for antagonist of cAMP-regulated guanine nucleotide exchange factor 3 (EPAC1) (AID 1645880); conditions: EPAC1 Rap1B-BODIPY-GDP exchange, fluorescence; series mostly up to 115 µM; activity, negative = inhibition: at the top concentration;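 further: plate controls were DMSO only for no effect and full effect of the ATA control for full effect; nearly all actives have a fitted effect of over 55% in size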
Sequence (O95398 whole entry, looked up): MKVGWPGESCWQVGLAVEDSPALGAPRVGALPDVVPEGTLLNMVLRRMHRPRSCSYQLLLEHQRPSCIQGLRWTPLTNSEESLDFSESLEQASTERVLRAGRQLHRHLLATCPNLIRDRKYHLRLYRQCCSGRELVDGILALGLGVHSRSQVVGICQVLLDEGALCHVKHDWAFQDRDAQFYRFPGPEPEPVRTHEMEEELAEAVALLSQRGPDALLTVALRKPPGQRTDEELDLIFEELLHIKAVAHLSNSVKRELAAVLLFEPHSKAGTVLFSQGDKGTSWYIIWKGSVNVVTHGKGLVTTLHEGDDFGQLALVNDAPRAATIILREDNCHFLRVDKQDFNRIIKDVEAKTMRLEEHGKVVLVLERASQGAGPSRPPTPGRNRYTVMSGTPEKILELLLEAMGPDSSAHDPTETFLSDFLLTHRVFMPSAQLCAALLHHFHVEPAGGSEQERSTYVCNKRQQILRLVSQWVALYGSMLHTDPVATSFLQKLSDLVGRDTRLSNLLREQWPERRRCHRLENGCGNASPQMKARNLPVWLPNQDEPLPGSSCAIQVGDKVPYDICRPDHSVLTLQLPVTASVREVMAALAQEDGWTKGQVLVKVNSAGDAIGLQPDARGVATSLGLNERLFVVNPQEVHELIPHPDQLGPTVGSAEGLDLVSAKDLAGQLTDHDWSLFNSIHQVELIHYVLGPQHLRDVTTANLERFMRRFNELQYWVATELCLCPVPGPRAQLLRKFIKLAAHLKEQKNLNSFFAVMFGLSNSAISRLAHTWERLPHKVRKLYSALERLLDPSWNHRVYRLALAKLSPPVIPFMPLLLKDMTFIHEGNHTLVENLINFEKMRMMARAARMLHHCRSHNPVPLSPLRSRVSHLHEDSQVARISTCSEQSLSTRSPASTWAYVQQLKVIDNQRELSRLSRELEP
Outline: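 Nucleotide exchange uses 100 nM EPAC1, 250 nM RAP1B-BODIPY-GDP and 50 uM GDP, with compounds in a concentration-titration series. After 5 min at room temperature, fluorescence (480 nm ex/540 nm em) is read every 5 min for 30 min. Data are normalized to control ATA and DMSO.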

activity, negative = inhibition, inactive:
CC[C@H]1c2[nH]c3ccc(C(C)C)cc3c2[C@@H]2CCN3C(=O)CCC[C@H]1[C@H]23 -11.1%, COc1ccc(NC(=O)Cn2c(SCc3cc(C)ccc3C)nc3ccncc32)c(OC)c1OC -27.7%, C#C[C@]1(OC(C)=O)CCC2C3CCC4=CC(=O)CC[C@@H]4C3CC[C@@]21C (stereo partly specified) -15%, COc1ccc(-c2nc3cc(C)ccc3cc2CN(C(=O)c2cccs2)C2CC2)cc1OC -9.59%, COc1cc(C(=O)N(Cc2cc3ccc(C)cc3nc2N(C)C)C2CC2)cc(OC)c1OC -9.74%, COc1ccc(SC[C@H](C)CN2CC[C@H](C)CCC2=O)cc1 -11.9%, N#Cc1cc(NC(=O)c2ccc(Cl)cc2)ccc1Sc1ccccc1 -21.3%, CN(C)CCNC(=O)c1cccc(-c2cnc3c(NC=O)cc(-c4cccc(C(F)(F)F)c4)cn23)c1 -30.1%, CCN(CC)c1ccc2cc(-c3nc(-c4ccccc4F)no3)c(=O)oc2c1 60%, COc1cccc(C(=O)N(Cc2cc3ccc(C)cc3nc2N(C)C)C2CC2)c1OC -15.8%, COc1ccc(C(C[N+](=O)[O-])c2c(C)cc3ccccn23)c(OC)c1 (stereo unspecified) -24.3%, C1=Cc2ccccc2/C1=C\c1ccc2c(c1)OCO2 -10.7%, CCOC(=O)C1=CCN(S(=O)(=O)c2ccc(C)cc2)C1c1cccs1 (stereo unspecified) -14.5%, CC(C(=O)Nc1ccccc1C(F)(F)F)n1nc(-c2ccccc2)c2c(c1=O)CCCC2 (stereo unspecified) -23.6%, CCCCCn1c(C)c2c(OCC)cccc(=O)c2c1C -12.3%, C(=C\c1nccc2ccccc12)/c1ccc(N2CCOCC2)cc1 -16.7%
